Measured values: PubChem BioAssay (EPA / NIEHS)
Inconclusive results are not listed. Active and inactive are the calls of the source. How the source made its calls, unless noted: active means hit-call score of the fitted dose curve at least 0.9, where 1 is the maximum; inconclusive means response in the unintended direction; inactive means score below 0.9.

What was measured:
[1] = ATG_TCF_b_cat_CIS: Attagene CIS-FACTORIAL HepG2 Assay for human T-Cell-Factor with beta-catenin (TCF/b-cat) (AID 2282965; active means hit-call score of the fitted dose curve at least 0.9, where 1 is the maximum; inactive means score below 0.9); details: HepG2 TCF/beta-catenin cis-reporter transcription, actives raise or lower the signal
In short: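 Measured: reporter mRNA in HepG2 transiently transfected with cis-promoter reporter units, 24 h after chemical addition. Fitting was bidirectional, DMSO as negative control.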

[2] = ATG_TAL_CIS: Attagene CIS-FACTORIAL HepG2 Assay for human TAL Basal Promoter (AID 2282966; active means hit-call score of the fitted dose curve at least 0.9, where 1 is the maximum; inactive means score below 0.9;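 further: background control endpoint measuring basal TAL promoter reporter mRNA not a specific factor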); details: HepG2 Attagene cis-factorial TAL promoter reporter; actives raise or lower the signal
In short: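 Human hepatoma HepG2 cells, transfected with promoter-regulated reporter units, were treated 24 h. Reporter transcript levels, measured through RT-PCR and capillary electrophoresis, were fitted for gain or loss relative to DMSO.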

[3] = ATG_TGFb_CIS: Attagene CIS-FACTORIAL HepG2 Assay for human Transforming Growth Factor (TGF) (AID 2282967; active means hit-call score of the fitted dose curve at least 0.9, where 1 is the maximum; inactive means score below 0.9); details: HepG2 Attagene CIS TGFb reporter, mRNA transcription; actives raise or lower the signal
In short: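 Multiplexed cis-reporter HepG2 system, 24 h treatment; mRNA induction read by fluorescence after RT-PCR and CE; DMSO negative control, bidirectional curve fitting.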

[4] = biological target: Nuclear receptor subfamily 1 group I member 3 (Homo sapiens) (UniProt Q14994); experiment: ATG_CAR_TRANS: Attagene TRANS-FACTORIAL HepG2 Assay for human Constitutive Androstane Receptor (CAR) (AID 2282969); details: HepG2 Attagene TRANS-FACTORIAL CAR reporter;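 further: activators raise reporter mRNA above DMSO so AC50 marks induction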
Chain of Nuclear receptor subfamily 1 group I member 3 (Homo sapiens) (Q14994 whole entry, looked up, the tested form may be a part): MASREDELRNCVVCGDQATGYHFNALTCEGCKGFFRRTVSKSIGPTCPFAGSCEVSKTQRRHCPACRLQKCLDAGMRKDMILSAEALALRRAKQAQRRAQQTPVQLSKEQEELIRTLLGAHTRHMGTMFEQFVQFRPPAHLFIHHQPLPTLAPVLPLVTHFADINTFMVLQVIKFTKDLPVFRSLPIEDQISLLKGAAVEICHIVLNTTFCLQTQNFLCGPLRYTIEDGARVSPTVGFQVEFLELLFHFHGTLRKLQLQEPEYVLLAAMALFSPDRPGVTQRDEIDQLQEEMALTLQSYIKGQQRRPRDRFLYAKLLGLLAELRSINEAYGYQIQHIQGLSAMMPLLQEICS
In short: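 Signal is reporter mRNA induction relative to DMSO, measured 24 h after dosing by RT-PCR with fluorescent primer extension and capillary electrophoresis. Human HepG2 liver cells carried transiently transfected chimeric NR-Gal4/GAL4-UAS reporter constructs.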

[5] = biological target: Estrogen receptor (Homo sapiens) (UniProt P03372); experiment: ATG_ERa_TRANS: Attagene TRANS-FACTORIAL HepG2 Assay for human Estrogen Receptor alpha (ERa) (AID 2282970); details: HepG2 Attagene TRANS ERa GAL4 reporter, mRNA
Chain of Estrogen receptor (Homo sapiens) (P03372 whole entry, looked up, the tested form may be a part): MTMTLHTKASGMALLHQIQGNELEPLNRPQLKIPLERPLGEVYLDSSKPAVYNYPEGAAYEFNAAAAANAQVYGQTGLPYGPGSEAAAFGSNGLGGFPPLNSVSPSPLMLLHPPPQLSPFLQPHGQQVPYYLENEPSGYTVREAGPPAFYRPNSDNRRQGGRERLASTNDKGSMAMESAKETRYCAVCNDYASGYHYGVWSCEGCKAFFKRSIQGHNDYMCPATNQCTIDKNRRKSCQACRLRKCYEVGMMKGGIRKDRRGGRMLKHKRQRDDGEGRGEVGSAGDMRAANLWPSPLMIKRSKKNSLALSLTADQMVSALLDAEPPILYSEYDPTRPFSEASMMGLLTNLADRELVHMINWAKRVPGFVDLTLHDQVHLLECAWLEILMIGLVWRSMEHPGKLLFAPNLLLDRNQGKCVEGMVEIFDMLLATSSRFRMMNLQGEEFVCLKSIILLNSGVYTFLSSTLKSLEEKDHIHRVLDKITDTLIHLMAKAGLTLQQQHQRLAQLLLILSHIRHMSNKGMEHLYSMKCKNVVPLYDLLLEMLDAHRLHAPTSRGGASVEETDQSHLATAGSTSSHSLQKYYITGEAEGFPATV
In short: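 Signal derives from fluorescence of labelled reporter PCR fragments separated by capillary electrophoresis. HepG2 cells transiently carrying multiple GAL4-UAS reporter units were treated 24 hours, and induction above DMSO baseline was fitted as activity.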

[6] = biological target: Steroid hormone receptor ERR1 (Homo sapiens) (UniProt P11474); experiment: ATG_ERRa_TRANS: Attagene TRANS-FACTORIAL HepG2 Assay for human Estrogen-Related Receptor alpha (ERRa) (AID 2282971); details: HepG2 Attagene TRANS reporter, ERRa transactivation
Chain of Steroid hormone receptor ERR1 (Homo sapiens) (P11474 whole entry, looked up, the tested form may be a part): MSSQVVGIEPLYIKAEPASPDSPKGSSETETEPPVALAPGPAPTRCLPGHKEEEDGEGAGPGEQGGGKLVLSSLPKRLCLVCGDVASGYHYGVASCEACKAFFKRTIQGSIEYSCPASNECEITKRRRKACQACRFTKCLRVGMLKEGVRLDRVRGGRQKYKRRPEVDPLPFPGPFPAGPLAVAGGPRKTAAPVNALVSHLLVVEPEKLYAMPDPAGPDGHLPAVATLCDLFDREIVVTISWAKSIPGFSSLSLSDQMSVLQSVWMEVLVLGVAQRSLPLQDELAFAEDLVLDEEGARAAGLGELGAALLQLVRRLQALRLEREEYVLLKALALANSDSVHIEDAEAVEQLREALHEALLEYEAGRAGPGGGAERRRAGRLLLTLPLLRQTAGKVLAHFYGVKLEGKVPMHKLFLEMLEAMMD
In short: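 Signal gain relative to DMSO for an ERRa-Gal4 chimeric receptor, read as reporter mRNA by RT-PCR/capillary electrophoresis. Human HepG2 liver cells, transient multiplex reporter transfection, 24 h chemical exposure.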

[7] = biological target: X-box-binding protein 1 (Homo sapiens) (UniProt P17861); experiment: ATG_Xbp1_CIS: Attagene CIS-FACTORIAL HepG2 Assay for human X-box Binding Protein 1 (XBP1) (AID 2282972; active means hit-call score of the fitted dose curve at least 0.9, where 1 is the maximum; inactive means score below 0.9); details: HepG2 XBP1 cis-element reporter, Attagene multiplex; actives raise or lower the signal
Chain of X-box-binding protein 1 (Homo sapiens) (P17861 whole entry, looked up): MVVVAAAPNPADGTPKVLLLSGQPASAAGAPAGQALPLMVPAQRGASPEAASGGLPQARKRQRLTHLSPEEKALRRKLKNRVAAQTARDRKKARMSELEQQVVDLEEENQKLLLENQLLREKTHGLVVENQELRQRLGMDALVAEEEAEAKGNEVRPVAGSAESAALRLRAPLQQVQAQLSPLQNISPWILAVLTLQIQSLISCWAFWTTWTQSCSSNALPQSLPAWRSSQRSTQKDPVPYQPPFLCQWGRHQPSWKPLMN
In short: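 Multiplexed cis-reporter readout in transfected HepG2 liver cells. Exposure lasted 24 hours. Activity in either direction was fitted against DMSO as negative control and baseline.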

[8] = ATG_GAL4_TRANS: Attagene TRANS-FACTORIAL HepG2 Assay for GAL4 (Internal Marker) (AID 2282976); details: HepG2 Attagene TRANS GAL4 internal marker reporter
In short: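 Liver HepG2 line bearing multiplexed GAL4-UAS reporter constructs; 24 h chemical treatment. Transcripts were quantified as fluorescent fragments on capillary electrophoresis after RT-PCR and HpaI cut, with activity fitted upward from DMSO.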

[9] = biological target: Estrogen-related receptor gamma (Homo sapiens) (UniProt P62508); experiment: ATG_ERRg_TRANS: Attagene TRANS-FACTORIAL HepG2 Assay for human Estrogen-Related Receptor gamma (ERRg) (AID 2282977); details: HepG2 Attagene TRANS reporter, ERRg transactivation;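 further: hits increase reporter signal over DMSO so potencies reflect activators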
In short: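 Readout: fluorescent reporter-mRNA fragments resolved by capillary electrophoresis after RT-PCR and HpaI cut. Cells: transiently transfected HepG2 carrying GAL4-UAS reporters driven by exogenous NR-Gal4 chimeras, dosed 24 h. Activity fitted upward relative to DMSO baseline.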

[10] = biological target: Bile acid receptor (Homo sapiens) (UniProt Q96RI1); experiment: ATG_FXR_TRANS: Attagene TRANS-FACTORIAL HepG2 Assay for Farnesoid X Receptor (FXR) (AID 2282979); details: HepG2 Attagene TRANS FXR-GAL4 reporter transcription;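 further: hits raise reporter mRNA above DMSO so AC50 marks FXR activation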
Chain of Bile acid receptor (Homo sapiens) (Q96RI1 whole entry, looked up, the tested form may be a part): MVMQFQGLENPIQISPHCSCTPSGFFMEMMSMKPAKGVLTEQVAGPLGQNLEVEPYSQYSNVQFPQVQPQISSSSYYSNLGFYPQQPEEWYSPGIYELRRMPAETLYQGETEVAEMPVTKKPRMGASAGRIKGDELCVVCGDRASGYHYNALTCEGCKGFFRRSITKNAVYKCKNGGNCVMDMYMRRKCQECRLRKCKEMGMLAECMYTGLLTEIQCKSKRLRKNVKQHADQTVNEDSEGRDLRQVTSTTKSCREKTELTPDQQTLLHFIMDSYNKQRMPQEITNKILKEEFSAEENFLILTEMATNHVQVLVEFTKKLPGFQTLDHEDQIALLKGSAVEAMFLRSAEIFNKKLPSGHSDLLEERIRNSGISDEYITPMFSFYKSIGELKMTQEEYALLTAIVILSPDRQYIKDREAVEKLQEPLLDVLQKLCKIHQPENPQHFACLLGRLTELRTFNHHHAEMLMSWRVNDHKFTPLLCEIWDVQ
In short: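 After 24 h chemical treatment of transfected HepG2 cells, GAL4-UAS reporter transcripts driven by an exogenous FXR-GAL4 fusion were measured by RT-PCR and capillary electrophoresis. Increases over DMSO were fitted.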

[11] = ATG_M_06_TRANS: Attagene TRANS-FACTORIAL HepG2 Assay for M06 Transcription Factor (Internal Marker) (AID 2282983); details: HepG2 Attagene TRANS M06 internal marker reporter
In short: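 Multi-reporter-transfected HepG2, 24 h treatment; reporter transcripts quantified via RT-PCR, primer-extension labelling and CE. DMSO-normalized gain-of-signal fit.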

[12] = biological target: Transcriptional activator Myb (Homo sapiens) (UniProt P10242); experiment: ATG_Myb_CIS: Attagene CIS-FACTORIAL HepG2 Assay for human Myeloblastosis (Myb) Proto-Oncogene Transcription Factor (AID 2282986; active means hit-call score of the fitted dose curve at least 0.9, where 1 is the maximum; inactive means score below 0.9); details: HepG2 Attagene CIS-FACTORIAL Myb reporter transcription; actives raise or lower the signal
Chain of Transcriptional activator Myb (Homo sapiens) (P10242 whole entry, looked up): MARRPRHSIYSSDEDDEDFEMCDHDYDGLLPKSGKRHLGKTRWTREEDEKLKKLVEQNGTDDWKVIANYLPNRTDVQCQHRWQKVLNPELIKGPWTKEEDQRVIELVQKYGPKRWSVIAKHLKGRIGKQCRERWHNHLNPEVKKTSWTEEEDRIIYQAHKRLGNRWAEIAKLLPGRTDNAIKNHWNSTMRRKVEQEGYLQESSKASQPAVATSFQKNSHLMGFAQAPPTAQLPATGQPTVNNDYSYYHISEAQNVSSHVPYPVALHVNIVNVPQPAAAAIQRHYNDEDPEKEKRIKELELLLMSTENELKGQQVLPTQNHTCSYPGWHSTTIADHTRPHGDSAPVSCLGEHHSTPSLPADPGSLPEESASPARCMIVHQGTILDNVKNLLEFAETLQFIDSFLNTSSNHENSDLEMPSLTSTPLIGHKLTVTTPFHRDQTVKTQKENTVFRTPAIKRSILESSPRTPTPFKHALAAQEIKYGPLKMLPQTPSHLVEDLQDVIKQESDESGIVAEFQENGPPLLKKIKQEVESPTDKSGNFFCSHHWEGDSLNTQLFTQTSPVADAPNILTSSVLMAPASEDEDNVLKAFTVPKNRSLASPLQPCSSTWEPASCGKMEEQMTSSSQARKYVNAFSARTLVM
In short: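 Reporter mRNA is quantified by RT-PCR and capillary electrophoresis 24 h after dosing HepG2 cells transfected with cis-regulated reporter units, which track endogenous transcription factor activity. Gain and loss of signal are fitted versus DMSO baseline.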

[13] = ATG_M_19_TRANS: Attagene TRANS-FACTORIAL HepG2 Assay for M19 Transcription Factor (Internal Marker) (AID 2282974); details: HepG2 Attagene TRANS-FACTORIAL M19 internal marker reporter
In short: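 Background-control readout: after 24 h chemical exposure of transfected HepG2 carrying GAL4-driven reporter units, RNA was reverse-transcribed, amplified, fluorescently labeled and sized by capillary electrophoresis; gain-of-signal fit against DMSO.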

[14] = biological target: Glucocorticoid receptor (Homo sapiens) (UniProt P04150); experiment: ATG_GR_TRANS: Attagene TRANS-FACTORIAL HepG2 Assay for human Glucocorticoid Receptor (GR) (AID 2282978); details: HepG2 Attagene TRANS GR reporter, mRNA transcription;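 further: activators score as hits since higher reporter transcript over DMSO is fitted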
In short: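 Readout is reporter transcript from a chimeric GR-Gal4 acting on GAL4-UAS in transfected human HepG2 liver cells after 24 h exposure, quantified by RT-PCR and capillary electrophoresis. Activation fitted upward against DMSO.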

[15] = biological target: Oxysterols receptor LXR-alpha (Homo sapiens) (UniProt Q13133); experiment: ATG_LXRa_TRANS: Attagene TRANS-FACTORIAL HepG2 Assay for human Liver X Receptor alpha (LXRa) (AID 2282980); details: HepG2 Attagene TRANS reporter, LXRa transactivation
Chain of Oxysterols receptor LXR-alpha (Homo sapiens) (Q13133 whole entry, looked up, the tested form may be a part): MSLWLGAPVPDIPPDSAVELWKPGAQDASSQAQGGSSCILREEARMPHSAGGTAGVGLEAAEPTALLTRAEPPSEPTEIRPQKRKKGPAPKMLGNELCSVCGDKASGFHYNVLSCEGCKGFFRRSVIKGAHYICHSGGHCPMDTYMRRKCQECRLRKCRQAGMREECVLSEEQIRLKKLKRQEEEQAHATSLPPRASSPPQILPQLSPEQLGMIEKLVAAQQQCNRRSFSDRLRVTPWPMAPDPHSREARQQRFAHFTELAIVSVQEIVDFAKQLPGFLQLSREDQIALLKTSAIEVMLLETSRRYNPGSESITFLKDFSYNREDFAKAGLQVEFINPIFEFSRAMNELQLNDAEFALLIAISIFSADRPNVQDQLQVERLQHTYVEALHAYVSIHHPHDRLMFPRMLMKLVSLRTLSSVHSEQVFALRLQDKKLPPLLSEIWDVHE
In short: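 In this multiplexed TRANS system, compounds act on HepG2 cells carrying GAL4-UAS reporter units and a receptor-GAL4 fusion for 24 h. Induced reporter RNA is amplified, fluorescently labelled and sized by capillary electrophoresis, with DMSO as baseline.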

[16] = biological target: Oxysterols receptor LXR-beta (Homo sapiens) (UniProt P55055); experiment: ATG_LXRb_TRANS: Attagene TRANS-FACTORIAL HepG2 Assay for human Liver X Receptor beta (LXRb) (AID 2282981); details: HepG2 Attagene TRANS GAL4-LXRb reporter, mRNA
Chain of Oxysterols receptor LXR-beta (Homo sapiens) (P55055 whole entry, looked up, the tested form may be a part): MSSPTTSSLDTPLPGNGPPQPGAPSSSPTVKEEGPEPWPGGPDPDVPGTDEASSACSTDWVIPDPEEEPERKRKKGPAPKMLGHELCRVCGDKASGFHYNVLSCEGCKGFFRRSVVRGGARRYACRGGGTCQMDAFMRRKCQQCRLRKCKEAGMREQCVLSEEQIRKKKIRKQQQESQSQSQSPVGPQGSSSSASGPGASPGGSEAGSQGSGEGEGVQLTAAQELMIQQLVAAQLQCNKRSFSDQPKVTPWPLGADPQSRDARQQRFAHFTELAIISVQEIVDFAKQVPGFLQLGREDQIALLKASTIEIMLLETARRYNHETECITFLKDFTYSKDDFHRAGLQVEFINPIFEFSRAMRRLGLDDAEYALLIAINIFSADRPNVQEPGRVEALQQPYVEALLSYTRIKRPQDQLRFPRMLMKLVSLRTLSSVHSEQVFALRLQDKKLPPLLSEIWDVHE
In short: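 After 24 h of chemical treatment, transfected HepG2 cells yield total RNA; reporter cDNA is PCR-amplified, FAM-labelled, HpaI-cut and run on capillary electrophoresis. Signal reflects chimeric LXRb-Gal4 activity on GAL4-UAS reporters.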

[17] = biological target: Hepatocyte nuclear factor 4-alpha (Homo sapiens) (UniProt P41235); experiment: ATG_HNF4a_TRANS: Attagene TRANS-FACTORIAL HepG2 Assay for human Hepatocyte Nuclear Factor 4 alpha (HNF4a) (AID 2282982); details: HepG2 HNF4a transactivation reporter, mRNA readout
Chain of Hepatocyte nuclear factor 4-alpha (Homo sapiens) (P41235 whole entry, looked up): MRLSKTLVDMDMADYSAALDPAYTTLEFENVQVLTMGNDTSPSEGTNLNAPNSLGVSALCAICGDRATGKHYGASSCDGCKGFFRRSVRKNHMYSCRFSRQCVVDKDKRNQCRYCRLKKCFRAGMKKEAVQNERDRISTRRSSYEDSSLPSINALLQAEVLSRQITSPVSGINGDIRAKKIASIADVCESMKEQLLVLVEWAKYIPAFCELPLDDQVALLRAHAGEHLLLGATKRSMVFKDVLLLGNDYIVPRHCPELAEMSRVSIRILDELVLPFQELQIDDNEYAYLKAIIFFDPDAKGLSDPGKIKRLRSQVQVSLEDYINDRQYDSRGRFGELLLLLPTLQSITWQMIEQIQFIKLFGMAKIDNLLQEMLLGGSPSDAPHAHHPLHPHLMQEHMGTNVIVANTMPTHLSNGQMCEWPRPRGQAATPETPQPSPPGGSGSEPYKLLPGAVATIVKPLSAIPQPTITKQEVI
In short: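 Multiplexed reporter assay: transfected HepG2, 24 h exposure, total RNA → oligo(dT) RT → PCR → 6-FAM extension → HpaI digest → CE fluorescence. DMSO = negative control.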

[18] = ATG_M_32_TRANS: Attagene TRANS-FACTORIAL HepG2 Assay for M32 Transcription Factor (Internal Marker) (AID 2282984); details: HepG2 Attagene TRANS M32 internal marker reporter
In short: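 Cell-based TRANS-format assay in HepG2: exogenous chimeric GAL4 reporter units transiently expressed, compounds applied 24 h. Reporter mRNA detected by RT-PCR plus capillary electrophoresis; this readout is an internal background marker.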

[19] = ATG_VDRE_CIS: Attagene CIS-FACTORIAL HepG2 Assay for human Vitamin D Receptor Element (VDRE) (AID 2282968; active means hit-call score of the fitted dose curve at least 0.9, where 1 is the maximum; inactive means score below 0.9); details: HepG2 VDRE cis-reporter transcription, actives raise or lower the signal
In short: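 Measures endogenous factor activity through cis-element-driven reporter transcripts in transiently transfected HepG2. Cells are treated 24 h; reporter mRNA is quantified by RT-PCR and capillary electrophoresis; fitting is bidirectional.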

[20] = biological target: Nuclear receptor subfamily 4 group A member 2 (Homo sapiens) (UniProt P43354); experiment: ATG_NURR1_TRANS: Attagene TRANS-FACTORIAL HepG2 Assay for human Nuclear Receptor Related Protein 1 (NURR1) (AID 2282985); details: HepG2 Attagene TRANS reporter, mRNA readout
Chain of Nuclear receptor subfamily 4 group A member 2 (Homo sapiens) (P43354 whole entry, looked up, the tested form may be a part): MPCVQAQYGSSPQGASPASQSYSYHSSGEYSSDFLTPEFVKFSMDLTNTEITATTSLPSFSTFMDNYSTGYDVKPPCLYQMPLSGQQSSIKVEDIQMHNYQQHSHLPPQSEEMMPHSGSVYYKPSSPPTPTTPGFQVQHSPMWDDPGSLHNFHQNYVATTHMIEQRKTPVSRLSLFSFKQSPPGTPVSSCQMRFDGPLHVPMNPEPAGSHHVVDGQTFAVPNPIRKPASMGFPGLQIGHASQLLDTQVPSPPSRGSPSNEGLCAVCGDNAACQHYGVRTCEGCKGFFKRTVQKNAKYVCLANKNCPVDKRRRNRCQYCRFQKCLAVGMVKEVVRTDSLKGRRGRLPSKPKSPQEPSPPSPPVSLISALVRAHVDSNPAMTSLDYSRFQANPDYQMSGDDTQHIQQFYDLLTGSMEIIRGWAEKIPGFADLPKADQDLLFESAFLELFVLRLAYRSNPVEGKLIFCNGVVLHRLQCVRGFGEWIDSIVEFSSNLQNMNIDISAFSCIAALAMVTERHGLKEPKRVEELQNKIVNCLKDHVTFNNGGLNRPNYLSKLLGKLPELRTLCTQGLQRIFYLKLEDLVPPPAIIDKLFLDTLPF
In short: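 Measures transcriptional activation by an exogenous NR-Gal4 chimera in transfected HepG2 liver cells. After 24 h, reporter RNA is reverse-transcribed, amplified and resolved by capillary electrophoresis; DMSO defines baseline.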

Measured: AC50

CC(C)c1ccc2ncccc2c1
not listed: [13] | [14] | [15] | [16] | [17] | [18] | [19] | [20]
inactive: all other assays above

CCCCC1CCC(=O)O1 (centres undefined)
not listed: [8] | [9] | [10] | [19] | [20]
inactive: all other assays above

CC(C)=NNC(N)=S
inactive: [1] | [2] | [3] | [19] | [7] | [8] | [10] | [11] | [20]

CC1(C)CC(O)CC(C)(C)N1[O]
not listed: [4] | [5] | [6] | [9] | [13] | [14] | [15] | [18]
inactive: all other assays above

Cc1cc(=O)[nH]c(=O)[nH]1
inactive: [1] | [2] | [3] | [19] | [7] | [8] | [14] | [15] | [11] | [18] | [12]

CCC(C)N (centres undefined)
inactive: [1] | [2] | [3] | [19] | [7] | [15] | [17] | [11] | [12]

CCCCCC(=O)OCC
inactive: [1] | [2] | [3] | [19] | [7] | [13] | [8] | [10] | [15] | [12]

Fc1ccc(Br)cc1
active: [5] 79.7 µM
not listed: [8] | [10] | [11] | [12] | [17] | [19]
inactive: all other assays above

CC(CC(C)C)=NO
inactive: [1] | [2] | [3] | [19] | [7] | [8] | [11] | [12]

CC(C)(C)N
not listed: [4] | [5] | [6] | [9] | [10] | [15] | [18] | [20]
inactive: all other assays above

CCC(C)C(=O)OC (centres undefined)
not listed: [4] | [5] | [7] | [8] | [9] | [15] | [16] | [20]
inactive: all other assays above
